High-throughput results from PubChem BioAssay.
Pf growth 96h – Primary qHTS for delayed death inhibitors of the malarial parasite plastid, 96 hour incubation; P. falciparum luciferase reporter growth, 96 h; Potency, µM (doses to about 28.7 µM), most hits filed as inhibitors; actives 6.9% (n = 320,000); AID 504834, 2011
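Readout is luminescence from an integrated firefly luciferase in P. falciparum. Red cells, 2% hematocrit and 0.05% parasitemia final, were cultured with compound through two parasite generations (96 hours) at 37 C, 5% CO2.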
Shiga toxin inh – A qHTS for Small Molecule Inhibitors of Shiga Toxin. Vero cells, Shiga toxin protein synthesis inhibition reporter. inhibition, % at 38.7 µM. actives 9.2% (n = 290,000). AID 2315, 2010; in the data active means inhibition mostly above about 28%, no sharp cut-off; inactive means mostly below about 43%
Cycloheximide cs – Cycloheximide Counterscreen for Small Molecule Inhibitors of Shiga Toxin. cell reporter, cycloheximide protein synthesis inhibition counterscreen. AID 2314, 2010. actives 12% (n = 300,000). max response, %; in the data active means max response mostly above about 13%, no sharp cut-off; inactive means mostly below about 14%; further: read at 38.3 µM for the half of the compounds with a filed dose
LmPK inhibitor – qHTS Assay for Inhibitors of Leishmania Mexicana Pyruvate Kinase (LmPK); Q27686; purified LmPK, Kinase-Glo ATP luminescence, 1 h; Potency, µM (series often up to 57.5 µM), hits mostly inhibitors; actives 0.37% (n = 290,000)
Target sequence (Q27686 whole entry, looked up): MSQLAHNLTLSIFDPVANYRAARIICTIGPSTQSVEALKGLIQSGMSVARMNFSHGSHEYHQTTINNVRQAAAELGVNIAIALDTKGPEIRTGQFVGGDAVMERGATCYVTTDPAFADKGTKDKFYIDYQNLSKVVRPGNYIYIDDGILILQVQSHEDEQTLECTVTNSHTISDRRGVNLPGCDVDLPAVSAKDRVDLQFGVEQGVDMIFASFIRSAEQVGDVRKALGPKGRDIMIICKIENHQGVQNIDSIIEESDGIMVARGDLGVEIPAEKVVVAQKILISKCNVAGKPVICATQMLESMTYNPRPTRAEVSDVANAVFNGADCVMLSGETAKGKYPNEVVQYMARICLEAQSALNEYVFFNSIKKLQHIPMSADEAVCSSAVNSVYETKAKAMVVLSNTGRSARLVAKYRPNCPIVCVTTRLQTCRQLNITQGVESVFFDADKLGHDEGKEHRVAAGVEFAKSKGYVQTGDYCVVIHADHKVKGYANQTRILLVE
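Kinase-Glo luminescence read after 1 h RT reaction of 0.1 nM LmPK with 0.5 mM PEP and 0.1 mM ADP. Activity scaled between uninhibited and enzyme-free controls.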
Pf growth 48h – Primary qHTS for delayed death inhibitors of the malarial parasite plastid, 48 hour incubation; P. falciparum luciferase growth in erythrocytes, 48 h; actives 5.9% (n = 310,000); Potency, µM (titrated, usually from 28.7 µM), hits mostly inhibitors
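First compound was added to culture medium, then infected red cells at 0.1% parasitemia and 2% hematocrit (final). After incubation at 37 C under 5% CO2, luciferase detection reagent was dispensed and light output recorded.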
Hits are given with their value; - = inactive; ? = inconclusive; . = no result given; + = active, no number; [ ] = dose if it differs, or a comment. Hits are enriched below; roughly 22% of the tested compounds scored in any of these assays. Unless noted, the call rests on the fitted dose curve; in most records, active means well fitted inhibition curve with a large enough effect; inconclusive means small, poorly fitted or top-dose-only effect, or another doubt; inactive means no such curve, though single readings can be large or run the other way.

SMILES	Pf growth 96h	Shiga toxin inh	Cycloheximide cs	LmPK inhibitor	Pf growth 48h
Cc1cc(C)n(CCN(C)C(=O)CCc2nnc(-c3ccc4c(c3)OCO4)o2)n1	-	-	9.7	-	-
COc1ccc(/C=C2/SC(=O)N(CC(O)Cn3c4ccccc4c4ccccc43)C2=O)cc1 (configuration not stated)	?	-	-	-	?
COc1cc(/C=N\NC(=O)c2ccc(-c3ccccc3)cc2)cc(OC)c1O	-	-	15	-	9.3µM
COCCn1c(C)cc(C(=O)COC(=O)c2ccc(Br)o2)c1C	-	55	29	-	-
Cc1cccc(-n2ncc3c2CCCC3NC(=O)CCN2CCCCO2)c1C (configuration not stated)	-	-	-	-	?
c1cncc(CSc2ccc(-c3cccs3)nn2)c1	?	44.2	26.1	-	-
Cc1ccc2occ(/C=N/NC(=O)c3ccccc3O)c(=O)c2c1	-	-	-	-	-
COc1cccc(CC2(CO)CCCN(S(=O)(=O)N(C)C)C2)c1 (configuration not stated)	6.6µM	-	-	-	-
Cc1cc(OCC(=O)N[C@@H](CSCc2ccccc2)C(=O)O)c2c(C)c(C)c(=O)oc2c1	10.4µM	-	-	-	?
Cc1ccc(NC(=O)C2CCCN(c3ncccn3)C2)cc1F (configuration not stated)	-	-	23	-	-
Cc1ccc(C(=O)N2CC(C)OC(C)C2)cc1[N+](=O)[O-] (configuration not stated)	?	-	-	-	-
COc1ccc(NC(=O)CC2C(=O)N(C)C(=S)N2Cc2ccc3c(c2)OCO3)cc1 (configuration not stated)	-	-	-	-	-
Cc1oc(C(=O)O)cc1COc1cccc2cccnc12	?	-	-	-	-
COc1ccc2cc(C(c3nnnn3C(C)(C)C)N3CCSCC3)c(=O)[nH]c2c1 (configuration not stated)	-	-	-	-	12µM
CCCN1CCN(C(c2cc3cc(OCC)ccc3[nH]c2=O)c2nnnn2C2CCCCC2)CC1 (configuration not stated)	-	-	-	-	?
CCCCNC(=O)Nc1ccnn1C1CCCCC1	?	-	-	-	?
CCC(C)[C@H](N)C(=O)NC[C@H]1CC[C@H](C(=O)N[C@@H](Cc2ccccc2)C(=O)O)CC1 (some centres not stated)	-	-	-	-	-
CCOC(=O)CSc1nnc(NC(=O)c2ccc3c(c2)OCO3)s1	-	-	-	-	-
CC(C)Cn1c(N)c(C(=O)COC(=O)c2c(O)c(Cl)cc(Cl)c2Cl)c(=O)n(C)c1=O	-	.	.	.	-
COc1ccc(S(=O)(=O)N2CCCOC2CNC(=O)C(=O)NCCCN2CCOCC2)cc1 (configuration not stated)	-	-	-	-	-
O=C(NCCc1ccccc1)c1noc2c1CCCCC2	-	96	35	-	-
COc1cc(C(=O)O)ccc1OCc1ccncc1	-	-	-	-	-
COc1ccc(C2=NN(C(=O)CSc3cn(C)c4ccccc34)C(c3ccc(OC)cc3)C2)cc1 (configuration not stated)	?	-	-	-	?
O=C(NCCCN1CCCC1=O)c1sc2ccccc2c1Cl	-	39	29	-	-
Cc1cccc(C)c1NC(=O)CN(C)C(=O)c1ccccc1OCc1ccc(F)cc1	-	.	.	.	?
SMILES	Pf growth 96h	Shiga toxin inh	Cycloheximide cs	LmPK inhibitor	Pf growth 48h
CC(C)c1oc(=O)cc2c1[C@@H](O)[C@H]1OC(=O)[C@@]3(C)CC[C@@H](O)[C@@]2(C)C13 (some centres not stated)	2.62µM	-	-	-	2.94µM
CCN(CC(=O)Nc1c(F)cccc1F)C(=O)c1ccc(C)c(S(=O)(=O)N2CCCCC2)c1	?	.	.	.	-
CN1CCN(C(=O)C2CCN(c3ncc(C(F)(F)F)cc3Cl)CC2)CC1	-	-	-	-	-
COc1ccc(-c2nnc(NC(=O)c3ccc(S(=O)(=O)N4CCCc5ccccc54)cc3)o2)cc1	?	-	-	-	12µM
COc1ccc2cc(C(=O)NCc3ccccc3CN3CCCC3)ccc2c1	?	.	.	.	9.3µM
O=C(Cc1ccc(-c2ccccc2)cc1)NC1CCCC1	-	-	-	-	-
CCc1ccccc1OCC(=O)NNCC(=O)Nc1cccc(C#N)c1	-	.	.	.	?
COc1cc2c(cc1NC(=O)c1ccccc1F)CCCC2	-	93	50	-	-
Cc1cccc(OCC(O)Cn2c(=N)n(Cc3ccccc3)c3ccccc32)c1 (configuration not stated)	5.22µM	-	-	-	5.86µM
COc1ccc(CN(C(=O)Cn2nnc3ccccc32)C(C(=O)NC(C)(C)C)c2ccco2)cc1 (configuration not stated)	4.7µM	-	-	-	-
Cn1c(=O)c2sccc2n2c(CCCC(=O)NCc3ccco3)nnc12	?	-	-	-	-
CCC/C(O)=C1\C(=O)CC(C)(C)CC1=Nc1ccccc1O	-	-	-	-	?
CCCCn1c(SCC(=O)c2c(N)n(C3CC3)c(=O)[nH]c2=O)nc2cc(S(N)(=O)=O)ccc21	?	.	.	.	-
C=CCN1C(=O)c2ccc(C(=O)OCC(=O)Nc3ccc(S(N)(=O)=O)cc3)cc2C1=O	-	.	.	.	-
CSc1cccc(NC(=O)c2ccc(Cl)nc2)c1	?	61.1	40.2	-	?
Cc1ccc(NC(=O)Nc2ccc3c(c2)OCO3)nc1	-	80	21	-	-
COCCSc1nnc(NC(=O)c2ccc(OC)c([N+](=O)[O-])c2)s1	-	-	-	-	-
COc1ccc(S(=O)(=O)Nc2ccccc2C(=O)N2CCOCC2)cc1Cl	-	-	-	-	-
Cc1cc(C)cc(NC(=O)CCc2c(C)nn(-c3ccc(N4CCOCC4)nn3)c2C)c1	?	-	26	-	-
CN(C)C(=O)c1ccc(NC(=O)c2cncc(Br)c2)cc1	.	+	-	?	-
CCOC(=O)C1(Cc2ccc(OC)cc2)CCN(C(=O)CCc2cnccn2)CC1	-	-	13.6	-	-
O=C(N/N=C/c1ccc(N2CCOCC2)s1)c1ccc(NS(=O)(=O)c2cccs2)cc1	-	-	-	-	?
CCCc1cc(C(=O)Nc2ccc(CC)cc2)no1	?	73	54	-	-
CN1c2ccccc2C(C)(C)C12C=Cc1cc(O)ccc1O2 (configuration not stated)	?	-	20.6	-	?
O=C1CCNc2cc3ccccc3cc21	.	-	24.9	-	?
SMILES	Pf growth 96h	Shiga toxin inh	Cycloheximide cs	LmPK inhibitor	Pf growth 48h
C/C(=N\NC(=S)Nc1c(C)cccc1C)c1cc2ccccc2o1	12µM	-	-	-	?
O=C(CNC(=O)c1ccccc1F)NCCOc1ccccc1Cl	-	+	15	-	-
Cc1ccc(NCc2nnc(SCC(=O)c3ccccc3)n2Cc2ccco2)c(C)c1	?	-	-	-	-
Nc1nn(-c2ccccc2)c(N)c1N=Nc1ccc2c(c1)OCO2	-	+	44	-	-
CCCCN1C(=O)/C(=C/C=C2\Oc3ccccc3N2CC)SC1=S	-	-	-	-	-
Cn1cc(Br)c(C(=O)Nc2c(F)c(F)c(F)c(F)c2F)n1	-	-	-	-	-
